Assay results published in ChEMBL document CHEMBL3988442, “University of Dundee, Small-Polar-MMV Screening Library” (2021).

The compounds below were run against Chromo domain-containing protein 1 (Saccharomyces cerevisiae (strain ATCC 204508 / S288c) (Baker's yeast)) (UniProt P32657) (assay: ScCHD-1 Enzyme Inhibition Assay). Conditions: 30 µM.
Chain of Chromo domain-containing protein 1 (Saccharomyces cerevisiae (strain ATCC 204508 / S288c) (Baker's yeast)) (P32657 whole entry, the tested form may be a part): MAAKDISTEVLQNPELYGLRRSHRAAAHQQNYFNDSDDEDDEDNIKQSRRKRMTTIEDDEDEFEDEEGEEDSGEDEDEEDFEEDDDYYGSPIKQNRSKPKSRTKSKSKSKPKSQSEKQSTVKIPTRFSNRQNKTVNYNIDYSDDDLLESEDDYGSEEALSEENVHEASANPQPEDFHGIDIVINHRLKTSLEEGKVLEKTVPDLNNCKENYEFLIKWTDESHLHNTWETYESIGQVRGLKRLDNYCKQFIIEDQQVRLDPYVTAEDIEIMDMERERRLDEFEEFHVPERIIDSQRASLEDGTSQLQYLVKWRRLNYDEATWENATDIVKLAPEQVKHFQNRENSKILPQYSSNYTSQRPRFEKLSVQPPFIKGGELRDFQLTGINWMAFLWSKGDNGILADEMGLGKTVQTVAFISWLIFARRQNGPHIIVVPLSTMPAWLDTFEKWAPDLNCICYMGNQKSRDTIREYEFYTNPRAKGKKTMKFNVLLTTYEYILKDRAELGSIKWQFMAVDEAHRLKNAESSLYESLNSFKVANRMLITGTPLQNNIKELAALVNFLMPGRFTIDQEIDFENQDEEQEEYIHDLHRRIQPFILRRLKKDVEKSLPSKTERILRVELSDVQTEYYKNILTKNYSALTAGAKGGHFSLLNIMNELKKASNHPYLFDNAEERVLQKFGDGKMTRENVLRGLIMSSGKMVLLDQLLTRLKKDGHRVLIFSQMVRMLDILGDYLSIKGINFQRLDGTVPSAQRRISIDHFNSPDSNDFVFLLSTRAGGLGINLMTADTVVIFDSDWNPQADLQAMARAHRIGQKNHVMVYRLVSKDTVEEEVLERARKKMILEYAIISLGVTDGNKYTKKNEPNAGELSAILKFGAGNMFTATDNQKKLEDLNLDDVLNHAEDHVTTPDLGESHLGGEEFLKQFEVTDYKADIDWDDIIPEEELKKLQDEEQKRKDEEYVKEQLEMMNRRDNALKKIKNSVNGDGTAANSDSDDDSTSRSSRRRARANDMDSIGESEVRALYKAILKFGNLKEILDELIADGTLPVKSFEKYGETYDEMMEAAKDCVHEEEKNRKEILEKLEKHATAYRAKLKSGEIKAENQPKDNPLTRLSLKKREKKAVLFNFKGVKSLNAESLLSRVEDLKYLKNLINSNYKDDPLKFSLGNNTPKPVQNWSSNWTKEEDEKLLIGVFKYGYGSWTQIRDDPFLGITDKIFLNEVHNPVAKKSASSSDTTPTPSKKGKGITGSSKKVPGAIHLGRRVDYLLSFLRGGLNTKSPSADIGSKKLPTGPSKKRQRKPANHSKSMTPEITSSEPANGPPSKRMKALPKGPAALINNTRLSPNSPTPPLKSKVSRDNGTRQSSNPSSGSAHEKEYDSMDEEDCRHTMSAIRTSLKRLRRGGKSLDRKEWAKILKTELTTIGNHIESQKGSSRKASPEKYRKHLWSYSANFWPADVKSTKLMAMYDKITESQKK
Type: functional
Parameters: scale not given: in the data most compounds retested in dose-response had high values
Compound `CCC1CN(c2nnc(C)c(C)c2C#N)CCO1` (stereo not given) has a Percent Effect of -13.8%.
Work on `COC(=O)c1ccccc1NC(=O)c1nc2ccccc2n(C)c1=O` yielded a Percent Effect of -8.57%.
`CCn1cnnc1C1CCN(C(=O)c2ccc(C(=O)OC)s2)CC1` gave a Percent Effect of -5.74%.
With `COc1ccc(NC(=O)CNc2cccc3c2CCCC3)c(OC)c1` the Percent Effect was -3.27%.
For `Cc1ccc(N2CCCC(NCc3cccc4c3OCCO4)C2)nn1` (stereo not given), the Percent Effect was -10.3%.
Compound `Cc1nc(CN2C(=O)C[C@@H]3[C@@H]2CCN3C(=O)C2CCOCC2)cs1` has a Percent Effect of -3.04%.
With `Cc1cnn(CC2CCCCN2CCC(=O)Nc2cc(C)on2)c1` (stereo not given) the Percent Effect was -13.7%.
For `COCC(=O)N1CCC2(CC1)COCCN2CCN(C)C`, the Percent Effect was 0.531%.
`CCc1n[nH]c(C2CN(Cc3nccn3CC)CCO2)n1` (stereo not given) was tested, and the Percent Effect was -16.2%.
With `CCOc1cccc(NS(=O)(=O)c2cc(C)c(C(=O)O)s2)c1` the Percent Effect was -13.9%.
In the case of `CCCNC(=O)c1sc(Nc2ccc(Cl)cn2)nc1C`, the Percent Effect was -6.09%.
`CC(C)c1ncc2c(n1)CN(Cc1nc(Cc3ccccc3)no1)CC2` gave a Percent Effect of 0.435%.
Compound `CS(=O)(=O)NC1CCN(C(=O)NCCNc2ccccn2)CC1` has a Percent Effect of -1.89%.
In the case of `OCC1CCCN1c1cc(NCc2ccc(Cl)s2)ncn1` (stereo not given), the Percent Effect was -15.5%.
Compound `COc1cc(CCC(=O)NC2CC2)ccc1OCC(F)(F)F` has a Percent Effect of -1.66%.
`CCS(=O)(=O)c1ccc(N2CCC(NC(C)=O)CC2)cc1` showed a Percent Effect of -7.72%.
`CC(=O)c1cn(CCC(=O)N[C@H](C(=O)O)C(C)C)c2ccccc12` gave a Percent Effect of -3.85%.
With `CCS(=O)(=O)c1ccc(N2CCC(NC(=O)c3cnn(C)c3)CC2)cc1` the Percent Effect was -5.47%.
Compound `Cc1nc[nH]c1-c1nc2cc(S(=O)(=O)N3CCCC3)ccc2n1C` has a Percent Effect of -5.76%.
`CCN(CCn1cccn1)Cc1nc(-c2ccccc2F)oc1C` showed a Percent Effect of 2.51%.
`CN(Cc1ccncc1)C(=O)Nc1cnn(CC2CCCO2)c1` (stereo not given) was tested, and the Percent Effect was -5.74%.
In the case of `Cc1cccc(-c2ccc(C(=O)NCC3CCOC3)c(=O)[nH]2)c1` (stereo not given), the Percent Effect was -8.03%.
With `COc1ccc(C2CCCN2C(=O)NCCNc2ncccn2)cc1` (stereo not given) the Percent Effect was -6.8%.
Work on `Cc1cc(C)c2nc(CN3CC[C@@H](O)C3)cc(O)c2c1` yielded a Percent Effect of -5.98%.
`CCOc1cccc(CNC(=O)NCC(O)c2cccc(F)c2)c1` (stereo not given) was tested, and the Percent Effect was -11.2%.
Work on `CN(C)C1CCN(C(=O)NCc2ccc(Cn3cncn3)cc2)CC1` yielded a Percent Effect of -10%.
`Cc1nn(C)c(C)c1C1CCCN1C(=O)CCCn1cccn1` (stereo not given) was tested, and the Percent Effect was 1.61%.
With `O=C(NC1CCS(=O)(=O)C1)c1sccc1-c1ccc(F)cc1` (stereo not given) the Percent Effect was 11.7%.
In the case of `O=C(NCCn1ccnc1)c1cccc(F)c1`, the Percent Effect was -6.88%.
`CCC(=O)N1Cc2nccn2CC(CN(C)Cc2cccnc2)C1` (stereo not given) gave a Percent Effect of -6.9%.
`Cc1nc(N2CCN(C(=O)c3ccc(O)cc3)CC2)c2cnn(C)c2n1` gave a Percent Effect of 0.501%.
For `CCOC(=O)C1CCN(C(=O)Cn2ccc3cc(Br)ccc32)CC1`, the Percent Effect was -13.5%.
`Cc1cccc(CN2C[C@@H]3CN(C(=O)c4ccsc4)C[C@@H]3C2=O)c1` was tested, and the Percent Effect was 0.397%.
`CN(C)S(=O)(=O)c1ccc(OCCNCCn2cccn2)cc1` was tested, and the Percent Effect was -41.4%.
In the case of `CN(C)S(=O)(=O)N1CCC2(CCCN(Cc3ccc(F)cc3)C2=O)C1` (stereo not given), the Percent Effect was -6.71%.
`CCOc1nnc(CN(C)C2CCCN(c3cccnn3)C2)s1` (stereo not given) gave a Percent Effect of -4.02%.
`Cc1cc(-c2nnn(CCC(N)=O)n2)ccc1F` showed a Percent Effect of -2.17%.
Work on `Cn1cc(C(=O)CC2CCCN2C(=O)c2cncc3ccccc23)cn1` (stereo not given) yielded a Percent Effect of -15%.
`Cc1ccccc1CSCCn1nc2ccccn2c1=O` showed a Percent Effect of -32.9%.
For `Cn1ccnc1-c1cccc(NC(=O)NCCCO)c1`, the Percent Effect was -4.21%.
